# Only some compounds are listed: those with a hit (about 3.4% of all), similar ones and a draw of the others.
# PAFAH1B3 inh: blocks human PAF acetylhydrolase 1B catalytic subunit 3; Q15102; recombinant PAFAH1B3, FP-rhodamine probe, fluorescence polarization; inhibition, % at 3.39 µM; 340,000 tested, 0.28% active; AID 492972;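 active means inhibition above the screen-wide average of all tested compounds plus 3 SD, cut at about 25% in these data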;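 further: 0% = enzyme with DMSO only and 100% = wells lacking PAFAH1B3 protein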
# Target sequence (Q15102 whole entry, looked up): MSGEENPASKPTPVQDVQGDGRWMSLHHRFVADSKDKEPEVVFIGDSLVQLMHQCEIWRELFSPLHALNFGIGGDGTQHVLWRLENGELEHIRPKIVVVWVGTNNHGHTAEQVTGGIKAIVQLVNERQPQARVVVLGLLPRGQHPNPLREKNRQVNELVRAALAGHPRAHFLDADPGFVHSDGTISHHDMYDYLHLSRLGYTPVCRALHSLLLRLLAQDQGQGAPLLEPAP
# PAFAH2 FP inh: PAFAH2 (human) inhibition. 340,000 tested, 0.99% active. recombinant PAFAH2, FP-rhodamine activity probe, fluorescence polarization. AID 492956. inhibition, % at 3.39 µM. Q99487;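 active means inhibition above the mean over all tested compounds plus 3 SD, cut at about 30% in these data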;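 further: inhibitors block probe labeling of enzyme so polarization drops; 0% = enzyme with DMSO and 100% = wells lacking PAFAH2 protein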
# PP5 inh: inhibitors of human protein phosphatase 5 (PP5); P53041; 320,000 tested, 0.18% active; AID 1987; inhibition, % at 6.7 µM; purified PP5c, OMFP substrate fluorescence;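 active means inhibition above the campaign's mean inhibition across all tested compounds plus 3 SD, cut at about 9.5% in these data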;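 further: 0% = DMSO only and 100% = 100 µM cantharidin control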
# PP1 counter: blocks human PP1-alpha phosphatase, a PP5 counter-screen; purified PP1alpha, OMFP fluorescence; inhibition, % at 6.7 µM; AID 2235; 320,000 tested, 0.9% active; P62136;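 active means inhibition above the mean inhibition of all tested compounds plus 3 SD, computed separately for each screening campaign, cut at about 15% in these data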
# pPAFAH inh: pPAFAH (human) enzyme inhibition; recombinant pPAFAH, FP-rhodamine probe fluorescence polarization; inhibition, % at 3.39 µM; 330,000 tested, 1.5% active; AID 463082;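 active means inhibition above the mean inhibition across the screen plus 3 SD, cut at about 25% in these data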;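 further: inhibitors block binding of the rhodamine activity-based probe so polarization drops; 0% = enzyme with DMSO and 100% = wells lacking pPAFAH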
# Target sequence (Q13093 whole entry, looked up): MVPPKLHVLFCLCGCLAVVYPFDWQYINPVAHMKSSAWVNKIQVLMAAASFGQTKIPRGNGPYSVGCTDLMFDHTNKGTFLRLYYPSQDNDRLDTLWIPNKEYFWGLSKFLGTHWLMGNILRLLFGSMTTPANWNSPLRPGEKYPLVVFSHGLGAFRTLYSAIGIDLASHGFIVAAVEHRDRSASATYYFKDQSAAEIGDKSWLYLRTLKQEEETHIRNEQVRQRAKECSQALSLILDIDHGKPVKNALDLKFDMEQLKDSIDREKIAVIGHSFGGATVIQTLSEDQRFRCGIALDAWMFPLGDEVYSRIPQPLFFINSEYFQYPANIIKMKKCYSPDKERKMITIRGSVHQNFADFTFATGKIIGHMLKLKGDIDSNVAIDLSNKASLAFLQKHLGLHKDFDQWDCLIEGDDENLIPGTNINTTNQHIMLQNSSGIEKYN
# PAFAH1B2 inh: inhibitors of human PAFAH1B2; recombinant PAFAH1B2, FP-rhodamine activity probe, fluorescence polarization; inhibition, % at 3.39 µM; 340,000 tested, 1.2% active; AID 492953;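 active means inhibition above the mean of all tested compounds plus 3 SD, cut at about 24% in these data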;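 further: 0% = enzyme with DMSO and 100% = wells lacking PAFAH1B2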
# An asterisk follows results filed as active; nt = no result given.
SMILES,PAFAH1B3 inh,PAFAH2 FP inh,PP5 inh,PP1 counter,pPAFAH inh,PAFAH1B2 inh
Cc1ccc(C)c(NC(=O)C2CCCN(S(=O)(=O)c3c(C)noc3/C=C/N(C)C)C2)c1 (configuration not stated),7.1,-0.3,3.7,2.3,-0.8,2.5
O=c1[nH]c2c(cnn2-c2ccc(Cl)cc2)c(=O)n1-c1cccc(Cl)c1,9.6,-0.1,1.0,-0.4,-0.2,17.6
O=C(Nc1ccc(S(=O)(=O)Nc2ccc(F)cc2)cc1)c1ccc(CN2CCOCC2)cc1,1.1,4.0,1.1,-6.3,34.0*,-0.4
CC(Nc1ccc(Cl)cc1)c1cc(Cl)ccc1O (configuration not stated),9.0,-3.4,5.3,-2.7,1.6,43.4*
O=C(NCc1cccnc1)/C(=C/c1ccc(Cl)cc1)NC(=O)c1ccccc1,-1.4,-6.4,1.1,-1.7,3.6,0.7
COc1cc(C(C)=O)ccc1COc1ccc(C(=O)OCC(=O)NC2CCS(=O)(=O)C2)cc1OC (configuration not stated),3.5,11.1,2.9,1.0,1.5,6.5
Cc1cc(Nc2cccc(Cl)c2)nc(NCc2ccccc2)n1,4.5,4.8,6.6,16.2*,-0.6,7.5
Clc1ccc(N2CCN(/N=C/c3ccncc3)CC2)cc1,1.1,4.2,-0.7,-2.3,5.4,26.9*
Cc1ccc(NC(=O)C2CCN(S(=O)(=O)c3c(C)nn(C)c3C)CC2)c(Cl)c1,6.8,-4.8,2.2,-1.0,13.2,3.4
COc1cccc(CNC(=O)c2ccc(COc3ccccc3)cc2)c1,7.0,-4.4,5.1,-2.2,-1.9,7.5
COc1cccc(C(=O)NN2CC(O)=C(c3nc(C)cs3)C2=N)c1,4.1,-0.4,-1.2,-0.6,4.5,7.2
Cc1ccc2c(c1)c1ccc3c(c1n2C)C(=O)C=CC3=O,24.9,17.4,nt,nt,nt,13.3
O=C(CSc1nc2ccccc2n1CCc1ccccc1)c1ccc(O)c(O)c1,25.1,55.1*,nt,nt,nt,27.6*
O=C(COC(=O)c1cncc(Br)c1)NCc1ccccc1Cl,7.5,6.0,0.1,3.9,2.0,2.3
C=CCn1c(SCC(=O)c2ccc(Cl)s2)nc2ccccc2c1=O,9.3,4.9,-0.9,0.5,-1.4,4.0
Cc1cccc(N(C)C(=O)COc2cc(=O)n(C)c3ccccc23)c1,7.9,-3.3,-0.9,-1.8,33.9*,3.9
COc1ccc(NS(=O)(=O)c2cccc(NC(=O)C34CCC(CC3)C4)c2)cc1,4.0,9.9,6.1,1.8,26.0*,7.3
CCN(CC(=O)Nc1c(F)cccc1F)C(=O)c1ccc(S(=O)(=O)N(CC)c2ccccc2)cc1,11.0,8.3,nt,nt,nt,11.4
CC(C)C(=O)NC(c1cccc([N+](=O)[O-])c1)c1ccc2cccnc2c1O (configuration not stated),13.9,2.5,2.2,17.0*,14.5,3.8
O=C(C1CCCN1C(=O)c1cccs1)N1CCN(S(=O)(=O)c2ccc(F)cc2)CC1 (configuration not stated),11.0,-3.0,-1.5,-1.4,1.7,28.8*
CCOC(=O)C1=CN(Cc2ccco2)S(=O)(=O)NC1c1ccc(C(F)(F)F)cc1 (configuration not stated),10.4,-1.8,nt,nt,15.5,6.7
Cc1cccc(C)c1NC(=O)CNC(=O)c1c(-c2ccccc2)noc1C,4.4,-3.6,2.5,-1.1,0.7,3.1
C=C1/C=C(\C)[C@](C)(O)C[C@H](O)CC(=O)[C@H](O)[C@@H](O)[C@H](C)C[C@H](C)OC(=O)/C(C)=C/CC/C=C/[C@@H]2O[C@H]2C[C@H](C)C1,nt,nt,nt,nt,10.3,nt
Cc1ccc(S(=O)(=O)N2[C@@H](c3ccc(C(C)(C)C)cc3)C(C(=O)O)=CC[C@H]2c2ccc(Cl)c(Cl)c2)cc1,-7.6,-6.5,nt,nt,18.7,75.9*
O=C(CSCc1ccc(Cl)cc1Cl)Nc1ccc(O)cc1C(=O)O,-1.1,-2.2,1.9,2.3,0.4,27.6*
SMILES,PAFAH1B3 inh,PAFAH2 FP inh,PP5 inh,PP1 counter,pPAFAH inh,PAFAH1B2 inh
COc1cccc(C(=O)Nc2ccc3c(c2)C(=O)c2ccccc2C3=O)c1,-1.0,10.3,2.3,32.7*,11.4,-2.1
O=C(/C=C/c1ccc([N+](=O)[O-])cc1)NCCc1ccccc1,7.0,16.0,2.6,-1.4,2.0,4.9
CC(=O)c1ccc(NC(=S)NC2CCCC(C)C2C)cc1 (configuration not stated),3.3,-2.7,3.5,-1.4,33.8*,7.9
N#CC(=C1C=CC(=NO)C(Cl)=C1)c1ccc(Cl)cc1,8.1,6.6,nt,nt,nt,37.6*
CS(=O)(=O)N(CC(=O)Nc1ccccc1Br)Cc1ccccc1,2.5,0.2,2.7,-1.2,3.6,3.9
CC(=O)c1ccccc1OC(=O)c1ccc(-c2ccccc2)cc1,6.0,-0.6,-1.8,2.7,1.5,0.1
Cc1ccn2c(=O)nc(SCC(=O)N3CCC(C)CC3)nc2c1,2.2,5.6,-0.6,-6.1,25.6*,1.1
CC(=O)c1sc(N/N=C\c2c(O)ccc3ccccc23)nc1C,12.1,18.4,3.1,4.2,34.3*,7.5
COc1ccc(C(=O)Cc2ccc(OC)c(OC)c2)cc1,5.6,-6.7,-0.8,-3.7,1.1,2.3
Cc1cc(C(=O)OCC(=O)NC(=O)NC(C)(C)C)c(C)o1,3.2,7.3,2.1,3.2,2.4,2.9
Cc1ccc(OCC(O)CNC2CCCC2)cc1C (configuration not stated),6.5,-0.7,-0.6,-0.3,1.2,0.3
CSc1ccc(S(=O)(=O)NCc2ccc(Cl)cc2Cl)cc1,3.9,1.1,4.0,1.2,-0.8,29.2*
Cc1cccc(C)c1OCC(=O)NCC1COc2ccccc2O1 (configuration not stated),3.1,-0.2,2.6,1.4,-1.8,6.8
COc1ccc(-c2nc(N)ncc2-c2csc(C)n2)c(O)c1OC,-2.1,11.1,0.5,3.1,-1.8,-2.8
CC1SC(=S)N(c2ccc(N(C)C)cc2)C1=O (configuration not stated),10.5,-3.5,1.2,3.5,29.3*,1.4
CN(C(=O)CC1C(=O)NCCN1Cc1cccc(F)c1F)C1CC(C)(C)NC(C)(C)C1 (configuration not stated),0.8,7.1,1.0,-0.5,2.5,0.7
CCOC(=O)c1c(-c2ccccc2)oc2ccc(OCC(=O)NNC(=O)CCC(=O)O)cc12,3.8,-3.0,nt,nt,nt,2.8
O=C(N1CCOCC1)N1CCN(S(=O)(=O)c2ccc(Cl)cc2)C1,4.4,-1.8,-8.9,9.9,-5.5,25.6*

# Assay outcomes (PubChem BioAssay)
